Results published in PubChem BioAssay.
A number with no mark means an inactive call.

Experiment: fission yeast growth modulation, primary screen, strain 972, OD600, 24 h, no modulator (AID 1090);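 further: basal condition with compound alone and no growth modifier present; test concentration not given here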
Details: S. pombe 972 growth, higher = more signal, called active from +8 up or from −8 down
Work on C=CCC(OC(C)=O)[C@@H]1[C@@H](N(Cc2ccc(-c3ccccc3)cc2)C(=O)c2ccc(-c3ccccc3)cc2)c2cc(OCCCO)ccc2N1C(=O)c1ccc2ccccc2c1 (some centres undefined) yielded a z-score of 0.109.
Compound CCOC(=O)C[C@H]1[C@H](OC(=O)c2cc3ccccc3oc2=O)[C@@H](NC(=O)c2ccc3ccccc3n2)c2cc(OCCCO)ccc2N1C(=O)Cc1ccc(OC)cc1 has a z-score of -0.163.
Cc1ccc(S[C@]2(C(=O)NCC(F)(F)F)CC(=O)N(Cc3cc(C(F)(F)F)cc(C(F)(F)F)c3)[C@@H]2c2ccc(CO)cc2)cc1 showed a z-score of -0.322.
For COC(=O)[C@@]1(Cc2ccc(OC)cc2)[C@H]2c3cc(C(=O)N4CCCC4)n(CCc4c[nH]c5ccc(O)cc45)c3C[C@H]2CN1C(=O)c1ccccc1, the z-score was 1.16.
Compound NC(=O)[C@@]1(Cc2ccccc2)COC(c2ccc(OCCCO)cc2)=N1 has a z-score of 0.196.
COCCOC(=O)N1C(=O)[C@@]2(c3cc(C#CCCO)ccc31)[C@H](C(=O)Nc1nc3ccccc3s1)[C@H]1C(=O)O[C@H](c3ccccc3)[C@H](c3ccccc3)N1[C@@H]2c1ccc(O)cc1 showed a z-score of 0.663.
COc1ccc([Si](C)(C)[C@@H]2[C@@H](CCO)O[C@]3(C(=O)N(Cc4ccccc4)c4ccc(N5CCOC5=O)cc43)[C@H]2C)cc1 showed a z-score of -0.522.
C=C(/C(=C/C[C@H](OC(C)=O)c1ccc(CO)o1)c1cnc2ccccc2c1)C(C)C showed a z-score of -1.13.
Compound COC(=O)[C@@]1(Cc2ccccc2)[C@H]2c3cc(C(=O)N4CCCC4)n(CCc4ccccn4)c3C[C@H]2CN1C(=O)c1ccccc1 has a z-score of 0.741.
